About 14,000 (4.5%) of roughly 310,000 compounds showed an effect of 50% or more. The effect is printed as a negative number. For the sample, strong results were picked, then their nearest neighbours and some compounds at random.
The compounds below were run against human ether-à-go-go-related gene (hERG) potassium channel (human, UniProt Q12809) (assay: primary screen, population patch clamp on CHO cells stably expressing hERG; higher = less effect of the substance).
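Also: peak tail current of the secondary pulse compared with the same well before compound.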

Sequence of human ether-à-go-go-related gene (hERG) potassium channel (Q12809 whole entry, looked up): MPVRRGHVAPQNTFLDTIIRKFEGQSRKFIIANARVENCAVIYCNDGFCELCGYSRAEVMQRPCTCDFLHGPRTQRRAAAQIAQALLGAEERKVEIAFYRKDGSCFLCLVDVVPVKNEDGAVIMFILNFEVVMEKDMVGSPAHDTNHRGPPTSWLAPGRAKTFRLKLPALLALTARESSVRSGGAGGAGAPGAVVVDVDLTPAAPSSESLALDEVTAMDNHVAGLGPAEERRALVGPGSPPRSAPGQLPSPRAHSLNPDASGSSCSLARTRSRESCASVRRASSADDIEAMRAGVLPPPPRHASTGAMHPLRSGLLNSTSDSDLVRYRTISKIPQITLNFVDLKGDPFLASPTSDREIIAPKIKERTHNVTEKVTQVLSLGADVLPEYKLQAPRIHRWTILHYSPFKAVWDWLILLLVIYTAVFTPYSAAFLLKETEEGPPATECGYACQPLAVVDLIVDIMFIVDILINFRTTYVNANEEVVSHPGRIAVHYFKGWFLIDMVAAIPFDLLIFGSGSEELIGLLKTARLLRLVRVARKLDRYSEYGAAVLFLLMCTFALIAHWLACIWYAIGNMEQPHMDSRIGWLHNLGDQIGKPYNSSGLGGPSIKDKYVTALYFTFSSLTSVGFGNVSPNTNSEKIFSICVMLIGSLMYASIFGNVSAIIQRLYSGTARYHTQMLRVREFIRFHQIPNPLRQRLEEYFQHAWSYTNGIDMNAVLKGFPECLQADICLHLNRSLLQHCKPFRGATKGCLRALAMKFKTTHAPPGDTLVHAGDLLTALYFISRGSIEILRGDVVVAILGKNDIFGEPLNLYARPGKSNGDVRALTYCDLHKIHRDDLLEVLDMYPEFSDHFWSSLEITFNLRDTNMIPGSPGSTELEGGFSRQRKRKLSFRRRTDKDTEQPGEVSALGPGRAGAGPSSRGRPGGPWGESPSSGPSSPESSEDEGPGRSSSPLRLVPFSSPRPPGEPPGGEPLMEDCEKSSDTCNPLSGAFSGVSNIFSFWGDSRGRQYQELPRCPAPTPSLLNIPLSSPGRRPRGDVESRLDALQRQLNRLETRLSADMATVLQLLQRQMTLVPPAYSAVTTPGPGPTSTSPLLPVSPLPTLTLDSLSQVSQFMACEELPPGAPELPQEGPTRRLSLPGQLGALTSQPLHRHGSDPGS

| Compound | hERG current change (%, negative = inhibition) at 10uM |
| --- | --- |
| Cc1sc2ncnc(NCCc3ccc(S(N)(=O)=O)cc3)c2c1C | 12.6% |
| O=C(c1cccc(F)c1)N1CCN(Cc2ccco2)CC1 | 4.78% |
| O=[N+]([O-])/C(C(Cl)=C(Cl)Cl)=C(/NC1CC1)Sc1ccccc1 | 7.59% |
| COc1ccc(C(C)=O)cc1COC(=O)CCNS(=O)(=O)c1ccc(C)c(C)c1 | -38.3% |
| COc1ccc(C)cc1S(=O)(=O)N(CC(=O)N1CCCC1)c1ccccc1 | -37.9% |
| Cc1cccc(-n2nnc(C(=O)NCc3ccccn3)c2N)c1 | 0.598% |
| CCCCn1c(SCc2cccnc2)nc2c1c(=O)n(C)c(=O)n2C | -28% |
| COc1ccc(C(=O)N2CCN(Cc3ccc4c(c3)OCO4)CC2)cc1[N+](=O)[O-] | -44.6% |
| CC(=O)Nc1sc2c(c1CN1CCCC1)CCCC2 | 7.34% |
| Cc1nnc(SCC(=O)N2CCN(S(=O)(=O)c3ccc(Cl)cc3)CC2)n(N)c1=O | -19% |
| Cc1cc(C)c(S(=O)(=O)N2CCN(c3ccccc3)CC2)c(C)c1 | 16.5% |
| CN(Cc1ccccc1)C(=O)c1nc[nH]c1C(=O)N1CCN(C(=O)OC(C)(C)C)CC1 | 11.2% |
| CCOC(=O)N1CCN(C(=O)c2ccccc2CCc2ccccc2)CC1 | -59.1% |
| Cc1csc(NC(=O)CS(=O)(=O)c2ccccc2)n1 | -18.1% |
| CCOC(=O)CC(NC(=O)C1c2ccccc2Oc2ccccc21)c1ccc(C)cc1 (stereo not drawn) | 5.66% |
| O=C(Nc1cccc(C(=O)O)c1)/C(=C\c1ccco1)NC(=O)c1ccccc1Cl | 7.53% |
| O=C(O)CC1SC(=O)N(Cc2ccccc2)C1=O (stereo not drawn) | 21% |
| Cc1ccc(C(=O)N(Cc2cccs2)C2CCS(=O)(=O)C2)cc1 (stereo not drawn) | 0.98% |
| COc1ccc(CNCCc2ccc(Cl)cc2)c(OC)c1OC.O=C(O)C(=O)O | -51.6% |
| CCOC(=O)C1(CC2CCCCO2)CCN(Cc2cc3ccccc3[nH]2)CC1 (stereo not drawn) | -46.1% |
| CCOc1ccc(C)cc1S(=O)(=O)n1ccc(C)n1 | 4.82% |
| O=C(Nc1nccs1)c1cc2c(s1)CCCCC2 | 6.98% |
| CN(C)S(=O)(=O)c1cccc(NC(=O)COC(=O)c2ccc3c(c2)OCO3)c1 | -19.4% |
| CCOc1ccccc1N1CCN(CC(=O)Nc2ccccc2C(=O)NC2CC2)CC1 | -70.2% |
| CCOc1[nH]n(-c2ccccc2)c(=O)c1C=NCc1ccncc1 | -50% |
| CN1CCN(c2ccccc2NC(=O)c2ccc(-c3ccccc3)cc2)CC1 | -31.6% |
| O=C(CNS(=O)(=O)c1ccc(Cl)cc1)NNC(=O)c1cccnc1 | 20.7% |

| Compound | hERG current change (%, negative = inhibition) at 10uM |
| --- | --- |
| COc1ccccc1N1CCN(S(=O)(=O)Cc2ccccc2Cl)CC1 | -2.74% |
| Fc1ccc(-c2csc3ncnc(N4CCN(Cc5ccccc5)CC4)c23)cc1 | -2.14% |
| CCC(C)NC(=O)CNC(=S)N(CCCN1CCOCC1)Cc1cccs1 (stereo not drawn) | -14.4% |
| COc1ccc(NC(=S)N(CCN2CCCCC2)Cc2ccco2)cc1 | -57.5% |
| CC(C)OCCCN(C)C1CCN(S(=O)(=O)c2csc(C(N)=O)c2)CC1 | 13.1% |
| Cc1ccc(/C=N/NC(=S)NCCc2ccccc2)s1 | 27.9% |
| Cc1ccc(C(c2sc3nc(C)nn3c2O)N2CCN(C(=O)c3ccco3)CC2)cc1 (stereo not drawn) | -31.4% |
| O=C(COC(=O)c1ccc2c(c1)OCO2)Nc1ccccc1F | 11.8% |
| Cc1sc2nc(CN3CCCC3)nc(N3CCN(S(=O)(=O)c4ccccc4)CC3)c2c1C | -67% |
| O=C(Nc1ccccc1F)c1ccccc1-c1ccc(C(F)(F)F)cc1 | -5.12% |
| Cc1ccc(C(=O)CN(CCCC(N)=O)S(=O)(=O)c2ccc([N+](=O)[O-])cc2)cc1 | -66.7% |
| O=C(c1cc(=O)[nH]c2ccccc12)N1CCN(c2ccc([N+](=O)[O-])cc2)CC1 | -65.1% |
| Cc1ccc(N(C(=O)c2ccc(S(=O)(=O)N3CCOCC3)cc2)C2C=CS(=O)(=O)C2)cc1 (stereo not drawn) | 3.58% |
| CCn1cc(C(=O)Nc2ccc(C)cc2[N+](=O)[O-])c(C)n1 | 5.23% |
| Cc1cc2nc(CO)[nH]c2cc1C | 14.9% |
| CCCCCCn1c(O)c(C=NCCN2CCCCC2)c(=O)[nH]c1=O | -51.9% |
| COc1cccc(OCCCN2CCCCCC2)c1.O=C(O)C(=O)O | -37.8% |
| CCOC(=O)N1CCN(C/C(C)=C/c2ccccc2)CC1 | -25.1% |
| N#Cc1ccc(CN2CCN(C(=O)c3cc(C4CC4)nn3-c3ccccc3)CC2)cc1 | -57.2% |
| COc1ccc2c(c1)CC/C(=C\C=C\c1ccccc1OC)C2=O | 8.8% |
| CN1CCN(C(CNC(=O)Nc2ccc(Cl)cc2)c2ccc(F)cc2)CC1 (stereo not drawn) | -56.3% |
| CCOC(=O)N1CCN(C(=O)c2ccc(Oc3ccc([N+](=O)[O-])cc3)cc2)CC1 | -68.3% |
| CCCc1sc(N/N=C/c2ccccn2)nc1-c1ccc(Br)cc1 | 5.39% |
| O=C(Nc1cccc(F)c1)Nc1ccnn1C1CCN(C(=O)c2ccccn2)CC1 | 14.2% |
| COc1ccc(S(=O)(=O)NCc2ccncc2)cc1NC(=O)c1ccc(Cl)cc1 | -67.4% |
| COc1ccc(C2/C(=C(\O)c3ccc4c(c3)OCCO4)C(=O)C(=O)N2Cc2ccco2)c(OC)c1 (stereo not drawn) | -9.64% |
| COCCNc1nnc(SCC(=O)Nc2cc(-c3ccccc3)nn2-c2ccccc2)s1 | -50.9% |

From publication PMC4336329 (PLoS ONE, 2015)
